Only a selection was taken, and hits are over-represented in it overall.
ST2 inh: inhibitors of human ST2 (IL1RL1) binding to IL-33, primary screen, biochemical, AlphaLISA | hit rate 2.3% among 78,000 | AlphaLISA ST2-Fc/biotin-IL-33 interaction, 1 h | Interleukin-1 receptor-like 1 (Homo sapiens), Q01638 | inhibition, % for hits at 17 µM | AID 1259354, 2018; in the data active = inhibition above about 30%
Target sequence (Q01638 whole entry, looked up): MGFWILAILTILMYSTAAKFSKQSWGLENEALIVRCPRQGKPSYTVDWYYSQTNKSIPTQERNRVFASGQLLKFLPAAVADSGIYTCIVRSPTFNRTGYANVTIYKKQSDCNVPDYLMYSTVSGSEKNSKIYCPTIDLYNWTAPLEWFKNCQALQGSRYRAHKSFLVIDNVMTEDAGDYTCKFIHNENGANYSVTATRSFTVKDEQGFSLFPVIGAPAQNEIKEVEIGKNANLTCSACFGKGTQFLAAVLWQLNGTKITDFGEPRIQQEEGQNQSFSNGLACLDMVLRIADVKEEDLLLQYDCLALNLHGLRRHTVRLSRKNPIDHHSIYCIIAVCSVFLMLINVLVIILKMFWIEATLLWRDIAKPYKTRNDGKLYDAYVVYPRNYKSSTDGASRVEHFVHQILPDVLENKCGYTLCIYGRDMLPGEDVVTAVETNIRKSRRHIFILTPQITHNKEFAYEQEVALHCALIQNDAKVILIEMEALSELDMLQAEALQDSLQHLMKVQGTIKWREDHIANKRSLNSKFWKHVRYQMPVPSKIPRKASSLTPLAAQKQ
Hits are given with their value.

Cc1cc(N2CCN(C)CC2)nc2ccc(NC(=O)Cc3cccs3)cc12 was read as ST2 inh inactive.
`Cc1cc(C)n(Cc2ccc(C(=O)N(C)Cc3snnc3C)cc2)n1` gave ST2 inh inactive.
Screening CC(NC(=O)c1ccncc1F)c1nnc2n1CCNCC2 (stereo unspecified) returned ST2 inh inactive.
For COc1ccc(CN2C[C@H](O)C[C@H]2c2nc(Cc3ccc(F)cc3Cl)no2)c2ccccc12 the results were ST2 inh inactive.
Cc1n[nH]c(C)c1S(=O)(=O)N1CCN(C)CC1 was read as ST2 inh inactive.
For Cc1cccc(-c2cc(N3CCN(S(=O)(=O)c4ccc(CC(C)C)cc4)CC3)ncn2)c1 the results were ST2 inh inactive.
`Cc1cccc2oc(-c3cc(N=Cc4ccc([N+](=O)[O-])cc4)ccc3O)nc12` gave ST2 inh 30.0%.
`Cc1c(Cl)cccc1NC(=O)C(c1ccccc1)c1ccccc1` gave ST2 inh inactive.
O=c1[nH]c(CN2CCCC2)nc2c1C1(CCCC1)Cc1ccccc1-2 was read as ST2 inh inactive.
`COc1ccc2nc(N=C(N)N)nc(C)c2c1` gave ST2 inh inactive.
COc1ccc(-c2noc([C@@H]3CCCN3Cc3ccc4c(c3)OCO4)n2)cn1 was read as ST2 inh inactive.
N#C/C(=C\c1ccccc1[N+](=O)[O-])c1nc(-c2ccc(Cl)c(Cl)c2)cs1 was read as ST2 inh inactive.
For NC(=O)c1cc2cc(Br)ccc2oc1=Nc1ccccc1 the results were ST2 inh 33.0%.
O=C(Nc1ccc2c(c1)OCO2)c1ccc2c(Cl)c3c(nc2c1)CCCC3 was read as ST2 inh inactive.
CNC(=O)[C@@H]1C[C@@H](N)CN1C(=O)c1cccc(NCc2ccc(F)cc2)c1 was read as ST2 inh inactive.
Screening O=C1c2ccccc2C(=O)c2c1cccc2S(=O)(=O)Nc1ccc(Cl)cc1 returned ST2 inh 52%.
Screening Cc1ccccc1C1=N/C(=C\c2ccccc2)C(=O)O1 returned ST2 inh 33%.
Screening COc1cc(C2Oc3nc(SC)nnc3-c3ccccc3N2C(C)=O)cc(OC)c1OC (stereo unspecified) returned ST2 inh inactive.
Cc1cc(C)c(S(=O)(=O)N2CCCC2=O)c(C)c1 was read as ST2 inh inactive.
`COc1ccc(-n2c(=O)[nH]cc(C(=O)Nc3ccc(OC)cc3OC)c2=O)cc1` gave ST2 inh inactive.
O=C(CSc1nc2c(c(=O)n1-c1ccc(Cl)cc1)SCC2)N1CCCc2ccccc21 was read as ST2 inh inactive.
`CCn1cc(C(=O)NCCN(C)C)c2c3ccccc3n(C)c2c1=O` gave ST2 inh inactive.
For O=S(=O)(c1ccc(Cl)c(Cl)c1)N1CCCCC1 the results were ST2 inh inactive.
O=C(Nc1nc(-c2cccs2)cs1)c1cc2ccccc2oc1=O was read as ST2 inh inactive.
For O=S(=O)(Nc1ccc(Cl)cc1)c1cccc2cccnc12 the results were ST2 inh inactive.
Screening O=c1cc2cc(O)[nH]c(=O)c2c(O)[nH]1 returned ST2 inh 47%.
`O=C(Nc1ccc(S(=O)(=O)Nc2ncccn2)cc1)c1ccccc1Cl` gave ST2 inh inactive.
Screening CS(=O)(=O)NC1CCN(CCOCc2ccccc2)CC1 returned ST2 inh inactive.
O=C1c2ccccc2C(=O)N1c1ncn[nH]1 was read as ST2 inh inactive.
`CCOc1ccc(NC(=O)c2cccs2)cc1` gave ST2 inh inactive.
`C=CCOC(=O)NCc1cnn2ccccc12` gave ST2 inh 40%.
CCOc1ccc(S(=O)(=O)NC(C)C)c2cccnc12 was read as ST2 inh inactive.
Screening COC(=O)c1ccc(CSc2nc3c(c(=O)n2-c2ccc(C)cc2)SCC3)o1 returned ST2 inh inactive.
`COc1ccc(Nc2c(-c3ccco3)nc3ccc(Br)cn23)cc1` gave ST2 inh inactive.
COc1ccc(-c2csc(NC(=O)c3cc(=O)c4ccccc4o3)n2)cc1 was read as ST2 inh inactive.
For CCOc1ccc(-n2c(SCc3ccc(F)cc3)nc3c(c2=O)SCC3)cc1 the results were ST2 inh inactive.
`O=C(Cn1c2ccccc2c(=O)c2ccccc21)Nc1ccccc1F` gave ST2 inh inactive.
For O=C(c1ccco1)N1CCN(Cc2cccn2-c2ncccn2)CC1 the results were ST2 inh inactive.
Screening NS(=O)(=O)c1ccc(-n2cccc2C=Nc2ccc3[nH]c(=O)[nH]c3c2)cc1 returned ST2 inh inactive.
For COc1cc(C(O)c2nccn2C)ccc1OCc1ccccc1 (stereo unspecified) the results were ST2 inh inactive.
Cc1c(CC(Cl)(Cl)Cl)c2c(n1-c1ccc([N+](=O)[O-])cc1)CCCC2=O was read as ST2 inh 41%.
Screening CCc1cc2c(=O)c(-c3ccc4c(c3)OCO4)c(C)oc2cc1OC returned ST2 inh inactive.
`COc1ccc2c(=O)c(-c3ccccc3)c(C(F)(F)F)oc2c1` gave ST2 inh inactive.
Screening O=C1Nc2ccc(Br)cc2/C1=C/c1ccsc1 returned ST2 inh 39%.
`CCN(CC)c1ccc(C2CC(=O)C3=C(C2)Nc2ccccc2N(C(C)=O)C3c2ccccc2)cc1` (stereo unspecified) gave ST2 inh inactive.
Screening CC(C)c1cc(C(=O)NCc2cc(-c3ccco3)on2)n(C)n1 returned ST2 inh inactive.
`COc1cc(NC(=O)N[C@H]2CO[C@H]3[C@@H]2OC[C@@H]3Nc2nccc(-c3cccs3)n2)cc(OC)c1` gave ST2 inh inactive.
O=C(O)CCC(=O)Nc1ccc(-c2ccc([N+](=O)[O-])cc2)cc1 was read as ST2 inh inactive.
CCCOC(=O)C(CC)Oc1ccc2c(=O)c(Oc3cccc(C)c3)coc2c1 (stereo unspecified) was read as ST2 inh inactive.
CC12CCC3C1C(c1c(cc(O)c(C(=O)c4ccccc4)c1O)O2)C3(C)C (stereo unspecified) was read as ST2 inh 31%.
For CCOC(=O)c1c(NC(=O)CSc2c[nH]c3ccccc23)sc2c1CCCC2 the results were ST2 inh inactive.
`COc1ccccc1OCCOc1cccc(Cl)c1` gave ST2 inh inactive.
Screening COc1ccc(-c2[nH]c3ccccc3c2C(C[N+](=O)[O-])c2ccco2)cc1 (stereo unspecified) returned ST2 inh inactive.
Screening CC(Oc1ccc(C=C2C(=O)c3ccccc3C2=O)cc1)C(=O)O (stereo unspecified) returned ST2 inh inactive.
Screening O=C(NCCCN1CCc2ccccc2C1)c1cccn1-c1nnc(N2CCCCC2)s1 returned ST2 inh inactive.
Cc1cc[n+](C2C(c3ccc(Br)cc3)C(C#N)=C([S-])NC2(O)C2CC2)cc1 (stereo unspecified) was read as ST2 inh 55%.
Screening Cc1cc(O)c(C=Nc2cccc(C(=O)O)c2)c(C)c1Cl returned ST2 inh inactive.
Screening CN(C)c1ccc(/C=C2\N=C(c3ccc([N+](=O)[O-])cc3)OC2=O)cc1 returned ST2 inh inactive.
Screening N#Cc1nc(COc2ccc(Br)cc2)oc1NCCN1CCOCC1 returned ST2 inh inactive.
For N#Cc1nc(COc2ccccc2F)oc1N1CCCC1 the results were ST2 inh 53.0%.

Screening results from PubChem.
